This passage reports outcome and AC50 results from PubChem BioAssay (EPA / NIEHS).

The structures appear in SMILES notation. Active and inactive are the calls of the source. Rule for the calls: active = hit-call score of the fitted dose curve at least 0.9, where 1 is the maximum; inactive = score below 0.9.

Test [1] is described as follows: ATG_GLI_CIS: Attagene CIS-FACTORIAL HepG2 Assay for human Zinc Finger Protein GLI1 (AID 2282945). To be noted: HepG2, Attagene cis-factorial reporter mRNA, GLI element; actives raise or lower the signal. In outline: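 HepG2 cells transiently transfected with cis-promoter multiplexed reporter units report endogenous transcription factor activity. After 24 h chemical exposure, reporter mRNA was quantified by RT-PCR, 6-FAM labelling, HpaI digestion and capillary electrophoresis, with bidirectional fitting against DMSO.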

For test [2], the target named is Bile acid receptor (Homo sapiens) (UniProt Q96RI1). Kind of test: ATG_IR1_CIS: Attagene CIS-FACTORIAL HepG2 Assay for human Nuclear Receptor Subfamily 1 Group H Member 4 (NR1H4), IR1 submotif (AID 2282946). Conditions: IR1 reporter transcription, actives raise or lower the signal. In outline:
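Readout: reporter transcript levels by RT-PCR with fluorescent capillary electrophoresis, from HepG2 cells transiently transfected with multiplexed cis-regulated reporters and dosed 24 h. Gain- or loss-of-signal fitted versus DMSO negative control.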

Test [3] can be described thus: ATG_GRE_CIS: Attagene CIS-FACTORIAL HepG2 Assay for human Glucocorticoid Response Elements (GRE) (AID 2282947). Conditions: HepG2 GRE cis-reporter, Attagene multiplex mRNA; actives raise or lower the signal. In outline: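 HepG2, transient cis-reporter transfection, 24 h. Reporter mRNA: RT-PCR then CE, fluorescence. Fit both directions vs DMSO.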
Test [4] in a line: ATG_ISRE_CIS: Attagene CIS-FACTORIAL HepG2 Assay for human Interferon Regulatory Factor 1 (IRF1) binding to an Interferon-Stimulated Response Element (ISRE) (AID 2282948). Conditions: HepG2 ISRE cis-reporter (Attagene), mRNA transcription readout; actives raise or lower the signal. In outline: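 Uses HepG2 liver cells transfected with cis-regulated reporters and measures mRNA 24 h post-dosing through RT-PCR, primer-extension labelling and capillary electrophoresis, with DMSO as negative control.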

Test [5] is described as follows: ATG_M_32_CIS: Attagene CIS-FACTORIAL HepG2 Assay for M32 Transcription Factor (Internal Marker) (AID 2282949).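 Note: background control marker of the multiplexed CIS panel rather than a real target.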 To be noted: HepG2 Attagene cis-factorial M32 reporter, mRNA; actives raise or lower the signal. In outline: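 Using DMSO as baseline, bidirectional curve fits were applied to reporter mRNA signals. These came from transiently transfected HepG2 cells exposed for 24 h, with RNA analysed by RT-PCR, FAM primer extension, HpaI digestion and CE.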

A short description of test [6]: ATG_M_06_CIS: Attagene CIS-FACTORIAL HepG2 Assay for M06 Transcription Factor (Internal Marker) (AID 2282950). Conditions: HepG2 Attagene CIS-FACTORIAL M06 internal marker reporter; actives raise or lower the signal. In outline: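 HepG2 cells transiently transfected with cis-regulated multiple reporter transcription units were exposed to chemical for 24 h; reporter mRNA was quantified by RT-PCR, 6-FAM primer labelling, HpaI digestion and capillary electrophoresis, fitted bidirectionally against DMSO.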

In test [7] the target is Hepatocyte nuclear factor 6 (Homo sapiens) (UniProt Q9UBC0). Kind of test: ATG_HNF6_CIS: Attagene CIS-FACTORIAL HepG2 Assay for human Hepatocyte Nuclear Factor 6 (HNF6) (AID 2282952). To be noted: HepG2 Attagene cis-factorial HNF6 reporter transcription; actives raise or lower the signal. In outline:
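Readout: fluorescent reporter-transcript fragments resolved by capillary electrophoresis after RT-PCR, reflecting endogenous factor activity in transfected HepG2. Exposure 24 h. Gain or loss of signal fitted bidirectionally against DMSO.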

For test [8], the target named is Heat shock factor protein 1 (Homo sapiens) (UniProt Q00613). Kind of test: ATG_HSE_CIS: Attagene CIS-FACTORIAL HepG2 Assay for human Heat Shock Transcription Factor 1 (HSE) (AID 2282953). To be noted: HepG2 HSE cis-reporter, Attagene RNA transcription; actives raise or lower the signal. In outline: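 HepG2 cells transiently transfected with multiple reporter transcription units under cis-regulatory promoter control, measuring endogenous transcription factor activity. After 24 h chemical exposure, reporter mRNA quantified by RT-PCR, fluorescent labelling, HpaI digestion and capillary electrophoresis; bidirectional fit versus DMSO.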
Chain of Heat shock factor protein 1 (Homo sapiens) (Q00613 whole entry, looked up): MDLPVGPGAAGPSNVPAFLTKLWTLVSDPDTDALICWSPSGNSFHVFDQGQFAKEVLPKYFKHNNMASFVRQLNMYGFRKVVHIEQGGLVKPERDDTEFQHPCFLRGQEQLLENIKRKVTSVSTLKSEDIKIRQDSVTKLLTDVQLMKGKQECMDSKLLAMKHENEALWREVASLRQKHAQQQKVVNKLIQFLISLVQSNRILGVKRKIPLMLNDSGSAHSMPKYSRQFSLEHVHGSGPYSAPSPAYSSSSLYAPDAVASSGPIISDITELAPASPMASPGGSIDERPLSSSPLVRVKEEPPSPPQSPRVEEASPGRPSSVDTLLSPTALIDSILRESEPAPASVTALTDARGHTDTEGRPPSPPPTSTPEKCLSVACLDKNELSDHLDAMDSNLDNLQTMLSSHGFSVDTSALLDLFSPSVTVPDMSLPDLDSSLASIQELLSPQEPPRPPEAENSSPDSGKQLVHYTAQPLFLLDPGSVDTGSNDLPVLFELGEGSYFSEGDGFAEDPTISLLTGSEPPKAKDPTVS

A short description of test [9]: ATG_MRE_CIS: Attagene CIS-FACTORIAL HepG2 Assay for human Metal Responsive Element (MRE) (AID 2282954). Conditions: HepG2 MRE cis-reporter transcription, Attagene multiplex; actives raise or lower the signal. In outline: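 Readout: capillary electrophoresis of 6-FAM-labelled, HpaI-digested RT-PCR reporter products. System: HepG2 cells carrying transient multiplexed cis reporters, dosed 24 h. Analysis: bidirectional fit, DMSO baseline.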

Test [10] is described as follows: ATG_PBREM_CIS: Attagene CIS-FACTORIAL HepG2 Assay for human Phenobarbital-responsive Enhancer Module (PBREM) (AID 2282955). Conditions: HepG2 PBREM cis-reporter, Attagene multiplexed transcription; actives raise or lower the signal. In outline: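 After a 24 h incubation with test chemical, transfected HepG2 cells yield total RNA; reporter-specific RT-PCR products are fluorescently labelled, HpaI-digested and resolved by capillary electrophoresis against ROX size standards.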

Test [11] has as its target Paired box protein Pax-6 (Homo sapiens) (UniProt P26367). Nature of the test: ATG_Pax6_CIS: Attagene CIS-FACTORIAL HepG2 Assay for human Paired Box 6 (PAX6) (AID 2282956). Conditions: HepG2 CIS-FACTORIAL PAX6 reporter transcription, RNA readout; actives raise or lower the signal. In outline: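 DMSO-referenced bidirectional fits of reporter mRNA fluorescence; HepG2 with transient cis-promoter MRTUs, 24 h post-dose, RT-PCR plus capillary electrophoresis detection.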

The nature of test [12]: ATG_PXRE_CIS: Attagene CIS-FACTORIAL HepG2 Assay for human Pregnane X Receptor Element (PXRE) (AID 2282957). To be noted: HepG2 Attagene CIS-FACTORIAL PXRE reporter, mRNA; actives raise or lower the signal. In outline:
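Read-out: fluorescence of reporter-specific RT-PCR products resolved by capillary electrophoresis, fitted bidirectionally relative to DMSO. Human HepG2 liver cells carried transfected cis-promoter reporter units and were exposed to chemicals for 24 h.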

A short description of test [13]: ATG_PPRE_CIS: Attagene CIS-FACTORIAL HepG2 Assay for human Peroxisome Proliferator-activated Response Element (PPRE) (AID 2282958). Conditions: HepG2 PPRE cis-element reporter, Attagene transcription factor profiling; actives raise or lower the signal. In outline:
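Multiplexed reporter transcription units under cis-regulatory promoters were transfected into HepG2 cells to capture endogenous factor activity. A 24 h incubation preceded RNA isolation and fluorescent RT-PCR fragment analysis.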

Test [14] is described as follows: ATG_RORE_CIS: Attagene CIS-FACTORIAL HepG2 Assay for human RAR-related Orphan Receptor Element (RORE) (AID 2282959). To be noted: HepG2 Attagene cis-factorial RORE reporter, mRNA; actives raise or lower the signal. In outline: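 Fluorescence intensity of reporter-specific cDNA fragments, separated by capillary electrophoresis, gives the signal. Source: HepG2 liver cells transiently transfected with cis-element reporters and exposed 24 h; DMSO-normalized bidirectional fit.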

Test [15] is described as follows: ATG_Sox_CIS: Attagene CIS-FACTORIAL HepG2 Assay for human SRY-box transcription factor (SOX) (AID 2282960). Conditions: HepG2 Attagene cis-factorial SOX reporter, mRNA; actives raise or lower the signal. In outline: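 After 24 h of chemical treatment, transfected HepG2 reporter cells are lysed for total RNA. Transcript levels come from RT-PCR with labelled primer extension and capillary electrophoresis, analysed bidirectionally versus DMSO.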

For test [16], the target named is Transcription factor Sp1 (Homo sapiens) (UniProt P08047). Nature of the test: ATG_Sp1_CIS: Attagene CIS-FACTORIAL HepG2 Assay for human Specificity Protein 1 (Sp1) (AID 2282961). Conditions: HepG2 Sp1 cis-reporter transcription, actives raise or lower the signal. In outline: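 Sp1-driven reporter mRNA, read as capillary electrophoresis fluorescence after RT-PCR, in transiently transfected HepG2 cells dosed for 24 h; signal change in either direction relative to DMSO.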
Chain of Transcription factor Sp1 (Homo sapiens) (P08047 whole entry, looked up): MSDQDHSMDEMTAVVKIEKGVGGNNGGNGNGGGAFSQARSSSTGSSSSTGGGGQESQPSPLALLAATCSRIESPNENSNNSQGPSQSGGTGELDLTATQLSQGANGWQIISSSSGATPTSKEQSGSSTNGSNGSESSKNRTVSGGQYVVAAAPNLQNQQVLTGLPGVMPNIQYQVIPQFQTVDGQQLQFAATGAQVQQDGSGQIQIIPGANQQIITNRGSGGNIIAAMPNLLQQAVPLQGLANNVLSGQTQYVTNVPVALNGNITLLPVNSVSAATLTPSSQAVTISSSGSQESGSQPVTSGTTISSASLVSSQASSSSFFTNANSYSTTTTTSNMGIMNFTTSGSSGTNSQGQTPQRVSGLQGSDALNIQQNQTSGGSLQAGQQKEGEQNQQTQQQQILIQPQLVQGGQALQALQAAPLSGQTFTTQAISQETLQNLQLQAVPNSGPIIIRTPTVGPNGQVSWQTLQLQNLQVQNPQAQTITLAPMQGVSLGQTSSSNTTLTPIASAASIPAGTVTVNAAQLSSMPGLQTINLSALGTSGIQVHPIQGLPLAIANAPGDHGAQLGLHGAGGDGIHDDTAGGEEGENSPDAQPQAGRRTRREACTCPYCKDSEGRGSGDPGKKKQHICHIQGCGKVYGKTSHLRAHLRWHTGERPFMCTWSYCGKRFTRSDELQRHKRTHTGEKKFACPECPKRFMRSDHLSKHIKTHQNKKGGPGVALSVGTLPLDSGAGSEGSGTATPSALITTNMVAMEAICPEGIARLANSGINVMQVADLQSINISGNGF

The nature of test [17]: ATG_SREBP_CIS: Attagene CIS-FACTORIAL HepG2 Assay for human Sterol Regulatory Element Binding (SREBP) (AID 2282962). To be noted: HepG2 Attagene cis-factorial SREBP reporter, mRNA; actives raise or lower the signal. In outline:
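In this cis-format assay, HepG2 liver cells express reporters controlled by promoter elements responsive to native transcription factors. Exposure lasts 24 h; reporter mRNA fluorescence from capillary electrophoresis gives the signal, fitted bidirectionally against DMSO.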

Test [18] has as its target Signal transducer and activator of transcription 3 (Homo sapiens) (UniProt P40763). Kind of test: ATG_STAT3_CIS: Attagene CIS-FACTORIAL HepG2 Assay for human Signal Transducer and Activator of Transcription 3 (STAT3) (AID 2282963). To be noted: HepG2, Attagene cis-factorial STAT3 reporter transcription; actives raise or lower the signal. In outline:
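Uses human liver HepG2 transiently carrying cis-regulated reporter transcription units. Following 24 h dosing, reporter mRNA induction was detected by RT-PCR and capillary electrophoresis, analysed bidirectionally versus DMSO.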

Test [19] is described as follows: ATG_TA_CIS: Attagene CIS-FACTORIAL HepG2 Assay for human TA Basal Promoter (AID 2282964). Conditions: HepG2 Attagene CIS-factorial TA basal promoter reporter; actives raise or lower the signal. In outline:
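HepG2 cells transiently transfected with multiplexed cis-promoter reporter units, dosed 24 h. Reporter mRNA measured by RT-PCR, 6-FAM labelling, HpaI digestion and capillary electrophoresis; bidirectional fit versus DMSO baseline, serving as background control.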

Test [20] deals with Hypoxia-inducible factor 1-alpha (Homo sapiens) (UniProt Q16665). Nature of the test: ATG_HIF1a_CIS: Attagene CIS-FACTORIAL HepG2 Assay for human Hypoxia Inducible Factor 1 (HIF1A) (AID 2282951). Conditions: HepG2 Attagene cis-factorial HIF1a reporter transcription; actives raise or lower the signal. In outline:
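In this multiplexed cell assay, HepG2 cells bearing transfected cis reporters are dosed for 24 h and reporter mRNA is read by RT-PCR plus capillary electrophoresis; signal increases and decreases are both scored against DMSO.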

Chain of Bile acid receptor (Homo sapiens) (Q96RI1 whole entry, looked up): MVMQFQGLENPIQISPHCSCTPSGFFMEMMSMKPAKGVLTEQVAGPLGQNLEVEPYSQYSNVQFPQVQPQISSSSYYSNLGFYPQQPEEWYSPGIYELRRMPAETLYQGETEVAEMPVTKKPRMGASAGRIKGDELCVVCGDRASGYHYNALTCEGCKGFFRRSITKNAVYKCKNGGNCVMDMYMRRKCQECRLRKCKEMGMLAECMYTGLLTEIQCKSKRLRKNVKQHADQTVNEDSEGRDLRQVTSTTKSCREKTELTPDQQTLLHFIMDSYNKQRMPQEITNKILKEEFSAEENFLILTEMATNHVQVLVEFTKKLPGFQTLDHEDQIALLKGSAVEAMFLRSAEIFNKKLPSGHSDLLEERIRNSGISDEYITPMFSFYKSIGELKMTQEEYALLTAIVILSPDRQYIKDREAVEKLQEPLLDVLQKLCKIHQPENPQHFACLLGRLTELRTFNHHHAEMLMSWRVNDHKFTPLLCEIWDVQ
Chain of Paired box protein Pax-6 (Homo sapiens) (P26367 whole entry, looked up): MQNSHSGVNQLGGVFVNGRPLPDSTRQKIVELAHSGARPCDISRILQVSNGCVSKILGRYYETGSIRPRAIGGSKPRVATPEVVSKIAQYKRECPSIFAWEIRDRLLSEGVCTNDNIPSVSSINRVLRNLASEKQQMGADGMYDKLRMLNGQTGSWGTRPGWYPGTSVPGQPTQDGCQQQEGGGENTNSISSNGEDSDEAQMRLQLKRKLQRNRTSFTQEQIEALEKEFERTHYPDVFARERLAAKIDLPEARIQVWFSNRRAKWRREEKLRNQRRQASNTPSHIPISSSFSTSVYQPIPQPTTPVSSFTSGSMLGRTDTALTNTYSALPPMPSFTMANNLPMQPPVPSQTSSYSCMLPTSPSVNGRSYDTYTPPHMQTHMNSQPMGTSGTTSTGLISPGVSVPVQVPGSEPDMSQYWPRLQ
Chain of Hepatocyte nuclear factor 6 (Homo sapiens) (Q9UBC0 whole entry, looked up, the tested form may be a part): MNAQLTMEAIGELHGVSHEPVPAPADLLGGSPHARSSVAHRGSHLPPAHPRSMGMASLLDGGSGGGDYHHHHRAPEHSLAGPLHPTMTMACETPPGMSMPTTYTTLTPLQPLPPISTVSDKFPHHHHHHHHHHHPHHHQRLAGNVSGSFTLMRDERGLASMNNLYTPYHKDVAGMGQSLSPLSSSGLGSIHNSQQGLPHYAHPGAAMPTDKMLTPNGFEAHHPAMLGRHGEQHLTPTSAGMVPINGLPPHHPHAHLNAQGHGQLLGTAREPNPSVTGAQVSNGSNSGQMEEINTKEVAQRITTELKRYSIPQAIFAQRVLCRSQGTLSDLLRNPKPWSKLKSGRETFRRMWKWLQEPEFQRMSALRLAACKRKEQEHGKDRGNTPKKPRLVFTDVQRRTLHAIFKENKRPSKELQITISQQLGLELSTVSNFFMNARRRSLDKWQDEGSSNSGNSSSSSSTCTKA
Chain of Signal transducer and activator of transcription 3 (Homo sapiens) (P40763 whole entry, looked up): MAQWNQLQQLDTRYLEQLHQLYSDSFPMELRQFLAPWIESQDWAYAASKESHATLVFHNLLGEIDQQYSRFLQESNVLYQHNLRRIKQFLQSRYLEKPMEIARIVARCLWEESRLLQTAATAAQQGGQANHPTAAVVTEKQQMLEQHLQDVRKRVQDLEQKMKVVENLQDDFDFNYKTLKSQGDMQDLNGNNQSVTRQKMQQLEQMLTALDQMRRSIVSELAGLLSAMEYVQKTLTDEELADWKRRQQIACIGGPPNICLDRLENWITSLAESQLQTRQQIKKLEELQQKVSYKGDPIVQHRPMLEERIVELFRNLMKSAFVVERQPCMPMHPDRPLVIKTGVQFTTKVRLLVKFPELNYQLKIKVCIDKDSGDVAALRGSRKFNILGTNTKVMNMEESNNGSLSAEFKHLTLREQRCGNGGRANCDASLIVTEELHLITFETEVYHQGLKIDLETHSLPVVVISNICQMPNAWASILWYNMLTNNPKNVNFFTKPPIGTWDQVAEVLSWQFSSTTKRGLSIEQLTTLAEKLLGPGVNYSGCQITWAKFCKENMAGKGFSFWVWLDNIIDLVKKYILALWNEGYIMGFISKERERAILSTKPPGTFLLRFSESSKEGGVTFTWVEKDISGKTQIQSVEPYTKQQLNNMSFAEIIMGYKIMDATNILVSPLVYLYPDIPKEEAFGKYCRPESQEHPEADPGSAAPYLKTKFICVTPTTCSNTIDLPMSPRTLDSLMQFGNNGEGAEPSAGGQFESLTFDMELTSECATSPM
Chain of Hypoxia-inducible factor 1-alpha (Homo sapiens) (Q16665 whole entry, looked up): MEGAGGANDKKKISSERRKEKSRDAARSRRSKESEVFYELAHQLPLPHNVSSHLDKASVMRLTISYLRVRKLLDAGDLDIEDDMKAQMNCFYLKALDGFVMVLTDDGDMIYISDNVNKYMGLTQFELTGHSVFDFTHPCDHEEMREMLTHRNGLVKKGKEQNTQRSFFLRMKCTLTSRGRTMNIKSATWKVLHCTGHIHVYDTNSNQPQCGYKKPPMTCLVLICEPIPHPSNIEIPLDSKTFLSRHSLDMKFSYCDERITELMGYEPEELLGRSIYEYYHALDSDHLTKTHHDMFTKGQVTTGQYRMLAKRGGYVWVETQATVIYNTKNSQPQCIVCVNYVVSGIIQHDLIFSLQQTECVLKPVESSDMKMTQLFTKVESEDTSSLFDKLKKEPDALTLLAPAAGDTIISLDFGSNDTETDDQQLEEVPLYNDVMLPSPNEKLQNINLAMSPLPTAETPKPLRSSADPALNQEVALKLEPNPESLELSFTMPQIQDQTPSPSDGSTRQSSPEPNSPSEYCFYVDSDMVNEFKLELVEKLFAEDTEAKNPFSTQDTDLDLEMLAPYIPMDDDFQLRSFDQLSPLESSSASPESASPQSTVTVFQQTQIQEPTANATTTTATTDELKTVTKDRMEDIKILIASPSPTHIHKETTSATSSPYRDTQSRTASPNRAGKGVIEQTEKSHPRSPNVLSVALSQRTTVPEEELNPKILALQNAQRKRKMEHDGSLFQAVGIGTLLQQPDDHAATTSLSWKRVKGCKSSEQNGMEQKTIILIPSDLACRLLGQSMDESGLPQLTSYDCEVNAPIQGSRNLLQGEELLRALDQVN

On to `COc1ccc2[nH]cc(CCNC(C)=O)c2c1`, for which the outcome in test [1], in [2], in test [3], in test [4], in [5] and in [6] was inactive. For the same molecule, the molecule was called inactive in [7], in [8], in [9], in [10], in test [11] and in test [12]. Also, the outcome in test [13], in [14], in test [15], in [16], in [17] and in [18] was inactive. Besides, the result in [19] was inactive.
Take `Cc1ccccc1S`: the outcome in [1], in [4], in test [5], in test [6], in test [20] and in test [7] was inactive. The result in test [14], in [18] and in test [19] was inactive. Moreover, the AC50 is 55.7 µM (active) in test [2]; 113 µM (active) in [8]; 102 µM (active) in test [9]; 60.4 µM (active) in [11]; 19.7 µM (active) in test [12]; 103 µM (active) in test [15]. Also, in [16], the AC50 is 80.3 µM (active).
Turning to `CC1=CCC(C(C)(C)O)CC1` (stereo not drawn), the call in test [1], in test [2], in test [4], in [5], in [6] and in test [20] was inactive. For the same molecule, the molecule was called inactive in test [7], in test [8], in [9], in test [11], in [12] and in test [15]. For the same molecule, the result in test [17], in test [18] and in [19] was inactive.
As for `C[C@H](CCC(=O)O)[C@H]1CC[C@H]2[C@@H]3CC[C@@H]4C[C@H](O)CC[C@]4(C)[C@H]3CC[C@]12C`, the outcome in test [1], in [2], in test [3], in [5], in test [6] and in [10] was inactive. Besides, the outcome in test [13], in [14], in test [15] and in test [18] was inactive. The AC50 is 27.4 µM (active) in test [4]; 146 µM (active) in [7]; 25.6 µM (active) in test [8]; 26.4 µM (active) in [9]; 27.5 µM (active) in test [11]; 3.75 µM (active) in [12]. For the same molecule, the values for the half-maximal activity concentration (AC50) in [16] and in test [19] were 168 µM (active) and 25.3 µM (active), respectively.
